PubChem BioAssay (EPA / NIEHS)
Calls of active or inactive are those of the source. How the source made its calls, unless noted: active means hit-call score of the fitted dose curve at least 0.9, where 1 is the maximum; inconclusive means response in the unintended direction; inactive means score below 0.9.

Read-out: X-box binding protein 1 (XBP1), XBP1 (gene 7494)
Assay: LTEA_HepaRG_XBP1: Life Technologies and Expression Analysis (LTEA) Assay for X-box binding protein 1 (XBP1) using HepaRG (AID 2283540; active means hit-call score of the fitted dose curve at least 0.9, where 1 is the maximum; inactive means score below 0.9)
Details: mRNA level, 48 h; actives raise or lower the signal
Summary of the method: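 Human HepaRG monolayers receive test chemical for 48 h across an eight-point half-log series starting at 100 uM. XBP1 mRNA gain or loss is scored against DMSO by qRT-PCR.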

Compound	outcome	AC50
C=CC(N)=O	inactive	
CCOCCOC(C)=O	inactive	
Oc1ccc(C(c2ccc(O)cc2)(C(F)(F)F)C(F)(F)F)cc1		77.7 µM (active)
CCCCCCOC(=O)c1ccccc1C(=O)OCCCCCC	inactive	
O=S(=O)(O)C(F)(F)C(F)(F)C(F)(F)C(F)(F)F	inactive	
CCCCCCCCCC[N+](C)(C)CCCCCCCCCC	inactive	
CCC(=O)O[C@H]1CC[C@H]2[C@@H]3CCC4=CC(=O)CC[C@]4(C)[C@H]3CC[C@]12C	inactive	
CC(C)(O)C(=O)Nc1ccc([N+](=O)[O-])c(C(F)(F)F)c1		0.0212 µM (active)
CO/C=C(/C(=O)OC)c1ccccc1COc1cccc(C(F)(F)F)n1	inactive	
CC(c1ccc(O)cc1)(c1ccc(O)cc1)c1ccc(O)cc1	inactive	
CN(C)CCO	inactive	
CC1=C2C[C@H]3[C@@H](CC=C4C[C@@H](O)CC[C@@]43C)[C@@H]2CC[C@]12O[C@@H]1C[C@H](C)CN[C@H]1[C@H]2C		25 µM (active)
Cc1cc(O)ccc1Cl	inactive	
Nn1cnnc1	inactive	
O=C(O)C(F)(F)C(F)(F)C(F)(F)C(F)(F)C(F)(F)C(F)(F)C(F)(F)C(F)(F)F	inactive	
Cc1cccc(C)c1N	inactive	
O=C(NC(=O)c1c(F)cccc1F)Nc1cc(Cl)c(OC(F)(F)C(F)F)c(Cl)c1	inactive	

Compound	outcome	AC50
O=C(NC(=O)c1cc(F)c(F)cc1Cl)Nc1cc(F)ccc1N1CCC(C(=O)O)CC1	inactive	
O=C(O)C(F)(F)C(F)(F)C(F)(F)C(F)(F)C(F)(F)F	inactive	
CCOP(=S)(OCC)SCSC(C)(C)C	inactive	
CCCCCCCCCc1ccc(O)cc1	inactive	
Cc1cccc([N+](=O)[O-])c1	inactive	
CC(C)(c1ccccc1)c1ccc(O)cc1	inactive	
c1cc2ccc3cccc4ccc(c1)c2c34	inactive	
ClC1=C(Cl)[C@]2(Cl)[C@@H]3[C@@H]4C[C@@H]([C@H]5O[C@@H]45)[C@@H]3[C@@]1(Cl)C2(Cl)Cl		0.0249 µM (active)
C[C@]12CCC(=O)C=C1CC[C@@H]1[C@@H]2CC[C@@]2(C)[C@H]1CC[C@]2(C)O	inactive	
Clc1ccc(C(Cl)(Cl)Cl)cc1	inactive	
CCCCCCCCOC(=O)c1ccccc1C(=O)OCCCCCCCC	inactive	
ClC(Cl)=C(c1ccc(Cl)cc1)c1ccc(Cl)cc1	inactive	
Nc1ccc(-c2ccc(N)cc2)cc1	inactive	
O=S(=O)(O)C(F)(F)C(F)(F)C(F)(F)C(F)(F)C(F)(F)C(F)(F)F	inactive	
C[C@]12CCC(=O)C=C1CC[C@@H]1[C@@H]2CC[C@]2(C)C(=O)CC[C@@H]12	inactive	
CCOC(=O)C(O)(c1ccc(Cl)cc1)c1ccc(Cl)cc1	inactive	

Read-out: not listed separately
Assay: LTEA_HepaRG_LDH_cytotoxicity: Cytotoxicity Assessment in the Life Technologies and Expression Analysis (LTEA) Assay (AID 2283563);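 on AC50: LDH activity released into spent culture medium as a marker of cell death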
Details: not given
Summary of the method: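 Human HepaRG hepatic cells are treated with test chemicals for 48 h at up to 100 uM in 0.5% DMSO. Cytotoxicity is scored from medium LDH against the vehicle control.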

Compound	outcome	AC50
C=CC(N)=O	inactive	
CCOCCOC(C)=O	inactive	
Oc1ccc(C(c2ccc(O)cc2)(C(F)(F)F)C(F)(F)F)cc1		77 µM (active)
CCCCCCOC(=O)c1ccccc1C(=O)OCCCCCC	inactive	
O=S(=O)(O)C(F)(F)C(F)(F)C(F)(F)C(F)(F)F	inactive	
CCCCCCCCCC[N+](C)(C)CCCCCCCCCC		36.6 µM (active)
CCC(=O)O[C@H]1CC[C@H]2[C@@H]3CCC4=CC(=O)CC[C@]4(C)[C@H]3CC[C@]12C	inactive	
CC(C)(O)C(=O)Nc1ccc([N+](=O)[O-])c(C(F)(F)F)c1	inactive	
CO/C=C(/C(=O)OC)c1ccccc1COc1cccc(C(F)(F)F)n1		21.2 µM (active)
CC(c1ccc(O)cc1)(c1ccc(O)cc1)c1ccc(O)cc1		76.5 µM (active)
CN(C)CCO	inactive	
CC1=C2C[C@H]3[C@@H](CC=C4C[C@@H](O)CC[C@@]43C)[C@@H]2CC[C@]12O[C@@H]1C[C@H](C)CN[C@H]1[C@H]2C	inactive	
Cc1cc(O)ccc1Cl	inactive	
Nn1cnnc1	inactive	
O=C(O)C(F)(F)C(F)(F)C(F)(F)C(F)(F)C(F)(F)C(F)(F)C(F)(F)C(F)(F)F		78.6 µM (active)
Cc1cccc(C)c1N	inactive	
O=C(NC(=O)c1c(F)cccc1F)Nc1cc(Cl)c(OC(F)(F)C(F)F)c(Cl)c1	inactive	

Compound	outcome	AC50
O=C(NC(=O)c1cc(F)c(F)cc1Cl)Nc1cc(F)ccc1N1CCC(C(=O)O)CC1	inactive	
O=C(O)C(F)(F)C(F)(F)C(F)(F)C(F)(F)C(F)(F)F	inactive	
CCOP(=S)(OCC)SCSC(C)(C)C	inactive	
CCCCCCCCCc1ccc(O)cc1	inactive	
Cc1cccc([N+](=O)[O-])c1	inactive	
CC(C)(c1ccccc1)c1ccc(O)cc1		76.7 µM (active)
c1cc2ccc3cccc4ccc(c1)c2c34	inactive	
ClC1=C(Cl)[C@]2(Cl)[C@@H]3[C@@H]4C[C@@H]([C@H]5O[C@@H]45)[C@@H]3[C@@]1(Cl)C2(Cl)Cl	inactive	
C[C@]12CCC(=O)C=C1CC[C@@H]1[C@@H]2CC[C@@]2(C)[C@H]1CC[C@]2(C)O		74 µM (active)
Clc1ccc(C(Cl)(Cl)Cl)cc1	inactive	
CCCCCCCCOC(=O)c1ccccc1C(=O)OCCCCCCCC	inactive	
ClC(Cl)=C(c1ccc(Cl)cc1)c1ccc(Cl)cc1	inactive	
Nc1ccc(-c2ccc(N)cc2)cc1	inactive	
O=S(=O)(O)C(F)(F)C(F)(F)C(F)(F)C(F)(F)C(F)(F)C(F)(F)F	inactive	
C[C@]12CCC(=O)C=C1CC[C@@H]1[C@@H]2CC[C@]2(C)C(=O)CC[C@@H]12	inactive	
CCOC(=O)C(O)(c1ccc(Cl)cc1)c1ccc(Cl)cc1	inactive	
